Measurements published in the supplement of paper PMC6555819.

Tests used:
Assay in all cases: PBM binding z-score (relative to random genomic background probes); higher = stronger binding; sequences stand for … in GC…GCGATTGACAGCGTAGAATGAAGG
[1] = tested on: FXR:RXRa (NR concentration 270 nM, RXRa partner concentration 90 nM)
In short: (§1)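 On custom Agilent 4×180K arrays, double-stranded probes with 34-nt variable regions carried direct-repeat seeds, single-nucleotide variants, half-site ablations or random human genomic background. Ligand-free nuclear receptor dimers were applied for 1 h, and binding was read with antibodies against each partner (one per run). Binding z-scores come from regression-normalized fluorescence, with the random background probes as reference.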

[2] = tested on: LXRa:RXRa (NR concentration 270 nM, RXRa partner concentration 90 nM)
In short: as §1

[3] = tested on: LXRa homodimer (NR concentration 270 nM)
In short: as §1

[4] = tested on: LXRb:RXRa (NR concentration 270 nM, RXRa partner concentration 90 nM)
In short: as §1

[5] = tested on: LXRb homodimer (NR concentration 270 nM)
In short: as §1

[6] = tested on: PPARa:RXRa (NR concentration 270 nM, RXRa partner concentration 90 nM)
In short: as §1

[7] = tested on: PPARg:RXRa (NR concentration 180 nM, RXRa partner concentration 90 nM)
In short: as §1

[8] = tested on: PPARg:RXRa 270nM:90nM, anti-RXR (NR concentration 270 nM, RXRa partner concentration 90 nM)
In short: as §1

[9] = tested on: PPARg:RXRa 30nM:10nM, anti-RXR (NR concentration 30 nM, RXRa partner concentration 10 nM)
In short: as §1

[10] = tested on: PPARg:RXRa 90nM:30nM, anti-RXR (NR concentration 90 nM, RXRa partner concentration 30 nM)
In short: as §1

| Sequence | PBM binding z-score [1] | PBM binding z-score [2] | PBM binding z-score [3] | PBM binding z-score [4] | PBM binding z-score [5] | PBM binding z-score [6] | PBM binding z-score [7] | PBM binding z-score [8] | PBM binding z-score [9] | PBM binding z-score [10] |
| --- | --- | --- | --- | --- | --- | --- | --- | --- | --- | --- |
| TCATATAGGTAATACAGGTGAATGTCGGCATCTA | 1.12 | 1.39 | 0.495 | 0.986 | 0.337 | 1.84 | 1.73 | 2.58 | 4.19 | 3.28 |
| TCTTGTAGATCAATAGAGGTTAGGAAAGTGCGCT | 1.24 | 1.49 | 0.276 | 0.914 | 0.11 | 1.62 | 0.163 | 2.04 | 3.13 | 2.57 |
| CCTCGGAGGACAGGAGGTCAGAGCTGTCCGCTTT | 1.56 | 1.79 | 0.686 | 1.2 | -0.929 | 1.96 | -0.08 | 0.65 | -0.913 | -0.13 |
| CTCGAAGGGTCGGTTGAGGTGAGTATACGGATAA | 2.14 | 0.689 | -0.0739 | 0.752 | -0.256 | 1.37 | 0.221 | 0.4 | 0.00814 | 0.0401 |
| ACTAGTTGGTCAGCTGAGGTCCCACACAATTCGG | 0.639 | -0.375 | -0.16 | -0.219 | 0.179 | -0.1 | 0.275 | -0.102 | -0.52 | -0.3 |
| CGTCCAAAGTCAGAGAGGTCAGTGAATGCCGAGT | 1.93 | 2.04 | 1.25 | 1.98 | 0.362 | 2.51 | 0.249 | 0.942 | -0.0025 | 0.475 |
| CCTAGCAGGCCGATCTGGGTCACTCAAGGCTTGA | 0.827 | 0.587 | -0.575 | 0.613 | -0.973 | 2.6 | 1.46 | 1.5 | -0.37 | 0.546 |
| CATACAGGGTGAGCTAGGCCAGAGTAGGGACGGC | 0.0783 | -0.27 | -0.348 | -0.501 | -0.241 | 0.234 | 0.608 | -0.129 | -0.308 | -0.186 |
| CCTAGTTGGTCAGGAGTTCACACACCGGATATGA | 1.64 | 2.22 | 1.92 | 1.85 | 0.3 | 2.2 | 1.24 | 1.95 | 0.752 | 1.49 |
| GCTCGGAGGACAAGGTTAGAGCTTTGTCCGTAGA | -0.181 | -0.186 | -1.07 | -0.329 | -0.89 | 0.169 | -0.843 | 0.0367 | -1.07 | -0.395 |
| ATACCAAGATGATCGTGAGGTCGTTGATACTAAC | 1.11 | 0.576 | 0.456 | 0.892 | 0.0732 | 0.598 | 0.48 | -0.158 | 0.129 | -0.00184 |
| ACTTACTGGTCAACGAGGTTATAGCACGCGTATA | 1.24 | 1.44 | 0.897 | 1.62 | 0.859 | 1.88 | 1.04 | 1.16 | 1.29 | 1.29 |
| CCTACTGGGCCACGAAAGGTCGTTGATTCAGTGA | 0.933 | 1.81 | 0.373 | 1.5 | -0.704 | 2.67 | 2.53 | 2.93 | 0.0833 | 1.96 |
| CAAACTAGGTCACAGAGGTAAAAGTCCGTGCGTA | 4.42 | 3.37 | 0.644 | 2.58 | 0.501 | 5.38 | 9.21 | 7.63 | 5.5 | 7.27 |
| CCTTACGGGTCACGATGTTATAGCACGACGAGCG | 5.82 | 3.85 | 0.154 | 3.42 | -0.0634 | 5.51 | 6.19 | 5.77 | 3.09 | 4.59 |
| TATACAGGGTCAAATGCCAGAGTACGAATGTCGA | 7.66 | 6.63 | 3.82 | 5.33 | 3.42 | 6.33 | 7.57 | 6.6 | 3.95 | 5.73 |
| TCATATAGGTAATACAGGTGACAGTCGGCATCTA | 1.08 | 1.27 | 0.299 | 0.966 | 0.0585 | 1.77 | 1.81 | 2.52 | 3.86 | 3.05 |
| CGAACTAGGTCACGGACAGTGAATCTCCGCACGC | 4.87 | 3.34 | 0.231 | 2.64 | -0.137 | 5.68 | 9.36 | 7.68 | 5.94 | 7.84 |
| CGAGACAGGTGAGAAGGTAACTCAGCCTCGATTA | -0.0468 | -0.124 | -0.337 | -0.343 | -0.761 | 0.591 | 0.452 | 0.452 | -0.196 | 0.138 |
| CAAACTATGTCACCGGAAGGTCAAAGTCCGCATG | 3.73 | 3.78 | 4.13 | 3.89 | 1.52 | 4.37 | 3.69 | 4.08 | 1.4 | 2.98 |
| CCTGCTAGGTCATGGTCACCTAATCTACAGTATG | 3.67 | 2.86 | 0.345 | 2.19 | -0.376 | 3.56 | 3.28 | 3.54 | 1.07 | 2.72 |
| ATTAGTTGGTCAGCTGAGGTCACACACAATTCGG | 3.77 | 3.68 | 3.19 | 3.95 | 1.13 | 3.96 | 2.32 | 2.81 | 1.44 | 2.13 |
| CCAACTGGGGCAAAGGTTACCATACTCAGTACGA | 1.45 | 1.76 | 0.221 | 2.29 | -0.694 | 6.03 | 11.6 | 9.99 | 9.26 | 10.5 |
